Many of the other results were omitted from the sample, so hits are more common in it than they were.
PINK1 expr mod – PINK1 expression modulation | PINK1 immunofluorescence, high-content cytometry, 24 h | Potency, µM (doses to about 76.6 µM), for inactives: at the top dose activation (PINK1 increase), usual class: activators | 410,000 compounds, 0.2% hits; active means well fitted activation curve with a large enough effect; inconclusive means small, poorly fitted or top-dose-only effect; cell line not stated here; further: % of control where 0% means no effect; nearly all actives have a fitted effect of over 65% in size
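Stable cell line, 250 cells/well, 12 h attachment; compounds pinned at 5 concentrations, 24 h; CCCP control. Fixed with nuclear dye, primary antibodies 12 h at 10 degrees C, secondary plus cell stain; laser-scanning cytometer read.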
HTT aggregate – inhibitors of mutant huntingtin aggregate formation in PC12 cells; PC12 HttQ103-GFP aggregates, Acumen cytometry, 40 h; Potency, µM (doses to about 46.1 µM), for the others: at the top dose activity change, negative = inhibition, most hits filed as inhibitors; 220,000 compounds, 1.1% hits; AID 1688; further: on the % scale 0 is the no-effect control and ±100 the full control effect; nearly all actives have a fitted effect of over 60% in size
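Using laser scanning cytometry, GFP-positive aggregates were counted after lysis of PC12 cells induced with 100 nM tebufenozide to express HTT exon 1 Q103–GFP. Compounds were tested in titration.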
Anesthetic bind – binds horse apoferritin like a general anesthetic | 350,000 compounds, 0.074% hits | AID 485281 | apoferritin/1-aminoanthracene competitive binding, fluorescence | P02791 | Potency, µM (doses to about 77.5 µM), for inactives: at the top dose activity change, negative = displacement, hits mostly inhibitors; further: on the % scale 0 is the no-effect control and ±100 the full control effect; nearly all actives have a fitted effect of over 20% in size
Target sequence (P02791 2-175 limits assumed): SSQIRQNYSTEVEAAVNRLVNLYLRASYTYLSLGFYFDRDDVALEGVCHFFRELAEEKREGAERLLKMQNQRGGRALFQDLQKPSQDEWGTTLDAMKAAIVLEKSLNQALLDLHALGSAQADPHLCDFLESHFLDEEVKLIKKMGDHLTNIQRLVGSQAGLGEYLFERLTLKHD
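Steps: apoferritin (10 uM) was premixed with half-saturated 1-AMA in PBS, compounds were pin-transferred, plates stood 10 min at room temperature, fluorescence was read at 380/535 nm, and curves were fitted with a Hill equation.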
HTT ATP protect – Huntington cell model cytoprotection by ATP luminescence | 230,000 compounds, 0.14% hits | PC12 HTT-Q103 induced, cytoprotection, ATP luminescence, 40 h | Potency, µM (doses to about 56.4 µM), without a hit: cytoprotection (ATP increase), most hits filed as activators; further: % of control where 0% means no effect; nearly all actives have a fitted effect of over 45% in size
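PC12 cells stably carrying ecdysone-inducible Htt exon 1 (Q103)–GFP were induced with 100 nM tebufenozide (final) alongside library compounds in a dose series. Cytoprotection was scored as retained ATP by ATPlite luminescence.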
Epigenetic derep – derepresses silenced GFP reporter in murine cells. murine LDR cells, GFP reporter derepression, 30 h. Potency, µM (titrated, usually from 53.9 µM), inactives show at the highest dose GFP activation, usual class: activators. 280,000 compounds, 0.2% hits; further: % of control where 0% means no effect; nearly all actives have a fitted effect of over 60% in size
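Murine LDR cells bearing a silenced CMV-driven GFP reporter were exposed to compound for 30 h at 37 C. After PBS washes, GFP-positive cells (20-120 um objects) counted by laser-scanning microplate cytometry.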
PTAP TSG101 blk – blocks PTAP/TSG101 interaction to inhibit HIV-1 budding | Potency, µM (titrated, usually from 115 µM), without a hit: top-dose activity change, negative = inhibition, most hits filed as inhibitors | AID 493005 | Q99816 | Fluorescence polarization, FITC-PTAP peptide / Tsg101 binding | 340,000 tested, under 10 active; active means well fitted inhibition curve with a large enough effect in the main read-out, with a control signal flat, not every such curve was filed as active; inconclusive means small, poorly fitted or top-dose-only effect, or effect the other way, or a change in a side signal; inactive means no such curve, though single readings can be large or run the other way; further: % of control where 0% means no effect
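Steps: Tsg101 binding domain dispensed (10 uM final), compounds pinned in DMSO, FITC-labeled PTAP-motif peptide added (50 nM final); after 20 min binding at room temperature, polarization measured.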
* marks the source's active call; other numbers are inactive results; ? = inconclusive; nt = not tested or not shown; [ ] = remark or other dose. Unless noted, the call rests on the fitted dose curve; in most records, active means well fitted curve in the direction sought with a large enough effect; inconclusive means small, poorly fitted or top-dose-only effect, or another doubt; inactive means no such curve, though single readings can be large; an effect the other way counts as inactive or inconclusive. Potency means the concentration at half of the fitted maximal effect.

SMILES	PINK1 expr mod	HTT aggregate	Anesthetic bind	HTT ATP protect	Epigenetic derep	PTAP TSG101 blk
CC1CCN(C(=O)C2COc3ccccc3C2)CC1 (centres undefined)	0%	nt	4%	nt	3%	nt
CCn1c(-c2cccc(OC)c2)nc2cc(NC(C)=O)cc(C(=O)N(C)CC3COCCO3)c21 (centres undefined)	0%	nt	nt	nt	nt	nt
N#Cc1nc(-c2ccc(OCc3ccc(Cl)cc3)cc2)oc1NCc1cccnc1	14%	-4%	?	-40%	1%	-5%
CCCN1C(C(=O)c2ccccc2)=C(OC(=O)COc2ccccc2)c2ccccc2S1(=O)=O	2%	nt	-5%	nt	6%	nt
CC(NCC(O)COc1ccc(S(=O)(=O)N2CCOCC2)cc1)c1ccccc1 (centres undefined)	-1%	-3%	-4%	2.2µM*	-2%	0%
Cc1cc(=O)c(C(=O)NCCc2ccccn2)c2n1-c1ccccc1SC(c1cccs1)C2 (centres undefined)	-1%	nt	nt	nt	nt	nt
O=C(NCc1ccco1)c1cccn2c(=O)c3cc4ccccc4cc3nc12	nt	-4%[9.22 µM]	-13%	-65%	16µM*	nt
O=C(NCc1cccnc1)c1cnn(-c2nccc(-c3cccs3)n2)c1C1CC1	-1%	nt	nt	nt	nt	nt
Cn1c(=O)c2nc(NCc3ccccc3)cnc2n(C)c1=O	2%	1%[9.22 µM]	226%	-12%[10 µM]	2%	-9%
O=C(NCc1ccncc1)c1cnn(-c2nccc(-c3cc4ccccc4o3)n2)c1C1CC1	5%	nt	nt	nt	nt	nt
Cc1ccccc1N=Cc1cc2c(cc1O)OC(N)=C(C#N)C2c1ccccc1 (centres undefined)	-2%	?	8%	26%[1.9 µM]	0%	?
COc1ccc(-n2c(C)cc(C(=O)CSc3ccc(NC(C)=O)cc3)c2C)cc1	0%	13µM*	-10%	-9%[10 µM]	1%	-1%
CCCSc1nsc(NC(=O)CC)n1	-1%	-17%[9.22 µM]	-6%	-46%[10 µM]	1%	6%
COc1ccc(N2CCN(S(=O)(=O)c3ccc(OC)c(-c4noc(C)n4)c3)CC2)cc1	1%	nt	-12%	nt	5µM*	nt
COc1ccccc1-[n+]1c(C)cc(/C=C2\Sc3ccccc3N2C)cc1C	4%	0.89µM*	-18%	-80%[10 µM]	7.9µM*	?
Cc1cccc(C(=O)NNC2=C(C(=O)C(F)(F)F)CCC2)c1O	16µM*	?	-23%	-57%	1%	-8%
Cc1ccc(OCCSCc2nnc(NC(=O)Nc3cccc(Cl)c3)s2)cc1	?	8.9µM*	-12%	nt	-2%	4%
Cc1ccc(-c2nc(NC(=O)c3nn(C)cc3[N+](=O)[O-])sc2C)cc1C	-1%	7.9µM*	?	-89%	1%	-3%
O=C1c2ccccc2C(=O)C12OC2c1ccc(Cl)cc1Cl (centres undefined)	0%	25µM*	-4%	27%[10 µM]	0%	-3%
CC(C)(C)CC(C)(C)NC(=O)Nc1cccc([N+](=O)[O-])c1	14µM*	?	?	7%[10 µM]	-6%	-2%
Cc1ccc(Cl)cc1N1CCN(C(=O)C2CCN(S(=O)(=O)c3cccnc3)CC2)CC1	-2%	11µM*	-9%	10%	0%	-14%
CSc1nnc(-c2ccccc2)o1	1%[38.3 µM]	6%	-7%	21%	-4%	-6%
Cc1ccccc1S(=O)(=O)Cc1ccc(C(=O)N2CCN(c3cccc(C)c3C)CC2)o1	-3%	13µM*	6%	-40%[10 µM]	-1%	-4%
CC(C(=O)N1c2ccccc2Sc2ccccc21)n1nnc(-c2cccs2)n1 (centres undefined)	nt	4µM*	14%	-5%[10 µM]	2%	-1%
O=C(c1ccoc1)N1CCOc2ccc(CN3CCC(Oc4cccnc4)CC3)cc2C1	-1%	nt	nt	nt	nt	nt
COC(=O)C1=C(COc2ccc(F)cc2)NC(=O)NC1c1ccc(C)cc1C (centres undefined)	11µM*	9%	?	-16%	0%	-1%
Cn1c(=O)n(CC(=O)N2CCN(c3nnc(-c4ccccc4)c4ccccc34)CC2)c2ccccc21	-2%[38.3 µM]	14µM*	-13%	-17%[10 µM]	-1%	-6%
O=C(NCCSc1c[nH]c2ccccc12)c1ccc(Br)o1	-1%	-6%	-9%	29%[10 µM]	1%	-5%
O=C(O)c1cccc([N+](=O)[O-])c1	nt	nt	nt	22%	nt	nt

High-throughput results from PubChem BioAssay.
